# What was measured:
# [1] = molecular target: T1, Ephrin type-B receptor 1 (Homo sapiens) (UniProt P54762); settings: at 10 µM
# T1 sequence (whole entry): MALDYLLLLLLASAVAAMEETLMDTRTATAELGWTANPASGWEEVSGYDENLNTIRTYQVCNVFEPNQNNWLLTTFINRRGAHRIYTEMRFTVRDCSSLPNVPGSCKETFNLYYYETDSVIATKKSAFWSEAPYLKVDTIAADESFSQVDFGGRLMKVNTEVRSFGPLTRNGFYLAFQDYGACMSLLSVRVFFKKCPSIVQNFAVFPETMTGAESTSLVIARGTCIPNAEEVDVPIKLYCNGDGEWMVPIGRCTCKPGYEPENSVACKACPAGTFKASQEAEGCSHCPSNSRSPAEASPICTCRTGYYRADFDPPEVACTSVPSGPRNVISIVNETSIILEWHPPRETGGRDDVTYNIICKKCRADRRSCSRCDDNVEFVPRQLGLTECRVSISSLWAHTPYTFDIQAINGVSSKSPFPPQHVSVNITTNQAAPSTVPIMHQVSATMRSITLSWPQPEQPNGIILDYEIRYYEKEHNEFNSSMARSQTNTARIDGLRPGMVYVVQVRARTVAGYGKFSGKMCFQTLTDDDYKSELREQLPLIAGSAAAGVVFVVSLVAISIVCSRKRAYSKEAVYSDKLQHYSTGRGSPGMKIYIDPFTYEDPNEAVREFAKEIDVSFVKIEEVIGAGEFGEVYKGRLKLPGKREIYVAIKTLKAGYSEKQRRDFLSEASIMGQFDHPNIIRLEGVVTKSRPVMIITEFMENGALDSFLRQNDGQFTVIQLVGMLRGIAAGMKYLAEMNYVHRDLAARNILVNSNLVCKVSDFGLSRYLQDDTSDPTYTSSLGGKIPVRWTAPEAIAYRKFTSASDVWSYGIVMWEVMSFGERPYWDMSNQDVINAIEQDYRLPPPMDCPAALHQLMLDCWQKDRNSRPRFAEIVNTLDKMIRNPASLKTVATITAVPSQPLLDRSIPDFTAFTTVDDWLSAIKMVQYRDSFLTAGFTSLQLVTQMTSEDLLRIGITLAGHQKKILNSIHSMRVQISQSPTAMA
# [2] = molecular target: T2, Ephrin type-B receptor 2 (Homo sapiens) (UniProt P29323); settings: at 1 µM
# T2 sequence (whole entry): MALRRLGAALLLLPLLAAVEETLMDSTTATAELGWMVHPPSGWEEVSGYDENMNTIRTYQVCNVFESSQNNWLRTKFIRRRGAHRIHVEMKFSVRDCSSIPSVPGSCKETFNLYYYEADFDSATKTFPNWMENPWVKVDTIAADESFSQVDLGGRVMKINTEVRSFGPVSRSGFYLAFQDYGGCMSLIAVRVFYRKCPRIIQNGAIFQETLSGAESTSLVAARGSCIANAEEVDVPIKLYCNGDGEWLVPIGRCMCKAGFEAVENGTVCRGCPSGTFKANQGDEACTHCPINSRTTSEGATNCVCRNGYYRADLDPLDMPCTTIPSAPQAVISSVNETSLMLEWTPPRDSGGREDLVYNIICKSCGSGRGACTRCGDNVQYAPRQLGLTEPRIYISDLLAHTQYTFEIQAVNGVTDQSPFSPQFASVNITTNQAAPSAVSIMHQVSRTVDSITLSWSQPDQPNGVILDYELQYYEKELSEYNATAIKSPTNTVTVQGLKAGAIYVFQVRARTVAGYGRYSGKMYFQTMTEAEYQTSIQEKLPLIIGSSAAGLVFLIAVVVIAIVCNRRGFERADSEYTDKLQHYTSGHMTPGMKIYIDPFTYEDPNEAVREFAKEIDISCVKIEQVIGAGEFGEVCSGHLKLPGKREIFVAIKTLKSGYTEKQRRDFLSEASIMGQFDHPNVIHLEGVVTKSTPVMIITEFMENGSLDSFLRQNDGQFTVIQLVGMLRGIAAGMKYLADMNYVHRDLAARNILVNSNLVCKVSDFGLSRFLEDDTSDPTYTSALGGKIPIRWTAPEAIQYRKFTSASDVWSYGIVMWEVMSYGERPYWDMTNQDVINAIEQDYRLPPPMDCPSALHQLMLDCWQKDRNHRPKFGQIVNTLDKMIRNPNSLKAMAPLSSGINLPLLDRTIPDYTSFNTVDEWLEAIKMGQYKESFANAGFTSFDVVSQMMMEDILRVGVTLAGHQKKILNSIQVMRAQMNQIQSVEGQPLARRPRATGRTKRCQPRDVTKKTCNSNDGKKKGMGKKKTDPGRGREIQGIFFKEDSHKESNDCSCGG
# [3] = molecular target: T2, Ephrin type-B receptor 2 (Homo sapiens); settings: at 10 µM
# [4] = molecular target: T3, Ephrin type-B receptor 3 (Homo sapiens) (UniProt P54753); settings: at 1 µM
# T3 sequence (whole entry): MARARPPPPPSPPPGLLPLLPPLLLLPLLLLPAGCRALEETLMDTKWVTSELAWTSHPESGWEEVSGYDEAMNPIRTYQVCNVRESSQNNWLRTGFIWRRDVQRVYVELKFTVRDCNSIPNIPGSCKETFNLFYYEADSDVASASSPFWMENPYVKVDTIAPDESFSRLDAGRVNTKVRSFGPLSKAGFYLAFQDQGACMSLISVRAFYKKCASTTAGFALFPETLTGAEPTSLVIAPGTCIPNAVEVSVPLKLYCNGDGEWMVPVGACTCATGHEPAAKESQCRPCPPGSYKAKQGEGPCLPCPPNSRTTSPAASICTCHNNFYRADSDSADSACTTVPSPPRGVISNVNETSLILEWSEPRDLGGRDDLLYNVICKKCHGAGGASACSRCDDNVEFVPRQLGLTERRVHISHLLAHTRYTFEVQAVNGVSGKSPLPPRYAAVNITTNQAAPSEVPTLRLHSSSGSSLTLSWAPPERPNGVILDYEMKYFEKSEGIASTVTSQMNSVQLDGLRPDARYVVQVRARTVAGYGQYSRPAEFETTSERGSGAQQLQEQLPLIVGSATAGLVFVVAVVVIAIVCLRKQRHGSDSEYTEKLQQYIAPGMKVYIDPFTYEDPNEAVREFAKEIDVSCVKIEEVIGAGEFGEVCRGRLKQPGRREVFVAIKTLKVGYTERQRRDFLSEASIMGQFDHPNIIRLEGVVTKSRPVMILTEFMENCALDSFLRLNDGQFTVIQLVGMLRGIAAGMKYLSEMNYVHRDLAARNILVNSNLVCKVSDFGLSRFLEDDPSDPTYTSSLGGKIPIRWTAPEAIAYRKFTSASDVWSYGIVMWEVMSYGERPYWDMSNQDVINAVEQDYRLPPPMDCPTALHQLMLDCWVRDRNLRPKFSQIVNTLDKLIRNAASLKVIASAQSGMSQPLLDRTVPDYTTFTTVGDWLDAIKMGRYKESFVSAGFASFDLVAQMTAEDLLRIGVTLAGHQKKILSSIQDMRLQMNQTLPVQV
# [5] = molecular target: T3, Ephrin type-B receptor 3 (Homo sapiens); settings: at 10 µM
# [6] = molecular target: T4, Ephrin type-B receptor 4 (Homo sapiens) (UniProt P54760); settings: at 1 µM
# T4 sequence (whole entry): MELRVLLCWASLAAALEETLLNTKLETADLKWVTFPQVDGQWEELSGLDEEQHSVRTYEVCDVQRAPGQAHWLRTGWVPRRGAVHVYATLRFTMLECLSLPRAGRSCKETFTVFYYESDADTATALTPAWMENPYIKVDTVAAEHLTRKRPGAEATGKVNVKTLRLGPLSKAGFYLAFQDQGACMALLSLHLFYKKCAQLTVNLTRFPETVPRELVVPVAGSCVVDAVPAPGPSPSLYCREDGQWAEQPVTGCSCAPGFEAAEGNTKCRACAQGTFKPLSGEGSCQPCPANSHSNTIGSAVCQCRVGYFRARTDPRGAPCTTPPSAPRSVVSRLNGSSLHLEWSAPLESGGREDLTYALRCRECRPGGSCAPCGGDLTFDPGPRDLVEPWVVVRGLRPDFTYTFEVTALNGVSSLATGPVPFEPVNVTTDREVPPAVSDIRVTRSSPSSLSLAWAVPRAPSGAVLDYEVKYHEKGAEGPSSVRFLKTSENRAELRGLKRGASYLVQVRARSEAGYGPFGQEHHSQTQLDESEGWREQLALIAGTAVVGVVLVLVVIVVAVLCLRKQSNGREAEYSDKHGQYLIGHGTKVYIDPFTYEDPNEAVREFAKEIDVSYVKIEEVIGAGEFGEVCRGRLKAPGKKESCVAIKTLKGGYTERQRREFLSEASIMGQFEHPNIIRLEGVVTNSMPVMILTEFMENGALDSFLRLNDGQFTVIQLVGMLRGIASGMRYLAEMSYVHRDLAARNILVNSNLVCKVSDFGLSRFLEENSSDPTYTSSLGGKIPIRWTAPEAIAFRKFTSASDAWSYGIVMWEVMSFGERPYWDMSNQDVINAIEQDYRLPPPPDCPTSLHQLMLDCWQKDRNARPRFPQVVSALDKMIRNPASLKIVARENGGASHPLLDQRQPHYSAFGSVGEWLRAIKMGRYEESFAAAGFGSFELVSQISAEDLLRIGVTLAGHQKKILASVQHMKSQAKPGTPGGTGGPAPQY
# [7] = molecular target: T4, Ephrin type-B receptor 4 (Homo sapiens); settings: at 10 µM
# [8] = molecular target: Receptor tyrosine-protein kinase erbB-4 (Homo sapiens) (UniProt Q15303); settings: at 1 µM
# [9] = molecular target: Receptor tyrosine-protein kinase erbB-4 (Homo sapiens) (UniProt Q15303); settings: at 10 µM
# [10] = molecular target: Focal adhesion kinase 1 (Homo sapiens) (UniProt Q05397); settings: at 1 µM
# Sequence of Focal adhesion kinase 1 (Homo sapiens) (Q05397 2-1052 limits assumed): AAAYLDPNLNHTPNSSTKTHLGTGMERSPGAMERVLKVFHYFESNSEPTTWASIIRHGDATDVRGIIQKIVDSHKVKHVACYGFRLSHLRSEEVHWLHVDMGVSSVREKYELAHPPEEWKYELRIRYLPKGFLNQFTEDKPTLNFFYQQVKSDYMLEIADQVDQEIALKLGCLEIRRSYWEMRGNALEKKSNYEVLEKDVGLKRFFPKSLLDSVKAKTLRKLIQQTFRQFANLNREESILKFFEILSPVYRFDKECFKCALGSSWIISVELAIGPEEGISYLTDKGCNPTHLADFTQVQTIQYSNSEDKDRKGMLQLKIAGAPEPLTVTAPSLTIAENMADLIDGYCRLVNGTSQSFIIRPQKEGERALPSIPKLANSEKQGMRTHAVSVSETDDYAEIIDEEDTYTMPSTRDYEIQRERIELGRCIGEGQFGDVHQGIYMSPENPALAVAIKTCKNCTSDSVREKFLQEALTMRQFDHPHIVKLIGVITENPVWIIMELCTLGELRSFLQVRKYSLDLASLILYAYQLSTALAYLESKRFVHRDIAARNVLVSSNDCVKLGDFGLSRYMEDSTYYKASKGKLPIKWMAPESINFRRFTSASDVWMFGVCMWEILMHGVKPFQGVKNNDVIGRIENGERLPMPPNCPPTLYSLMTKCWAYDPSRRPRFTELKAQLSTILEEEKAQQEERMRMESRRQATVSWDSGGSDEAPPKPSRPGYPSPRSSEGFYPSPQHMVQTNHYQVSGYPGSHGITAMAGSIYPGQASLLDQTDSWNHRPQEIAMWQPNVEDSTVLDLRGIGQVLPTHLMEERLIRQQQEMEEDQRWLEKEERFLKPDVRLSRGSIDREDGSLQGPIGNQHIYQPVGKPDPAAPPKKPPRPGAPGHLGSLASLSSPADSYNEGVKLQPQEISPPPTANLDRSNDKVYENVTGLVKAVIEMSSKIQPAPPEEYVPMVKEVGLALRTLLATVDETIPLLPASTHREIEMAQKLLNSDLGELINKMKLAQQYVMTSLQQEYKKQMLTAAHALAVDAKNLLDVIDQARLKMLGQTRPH
# Sequence of Receptor tyrosine-protein kinase erbB-4 (Homo sapiens) (Q15303 whole entry): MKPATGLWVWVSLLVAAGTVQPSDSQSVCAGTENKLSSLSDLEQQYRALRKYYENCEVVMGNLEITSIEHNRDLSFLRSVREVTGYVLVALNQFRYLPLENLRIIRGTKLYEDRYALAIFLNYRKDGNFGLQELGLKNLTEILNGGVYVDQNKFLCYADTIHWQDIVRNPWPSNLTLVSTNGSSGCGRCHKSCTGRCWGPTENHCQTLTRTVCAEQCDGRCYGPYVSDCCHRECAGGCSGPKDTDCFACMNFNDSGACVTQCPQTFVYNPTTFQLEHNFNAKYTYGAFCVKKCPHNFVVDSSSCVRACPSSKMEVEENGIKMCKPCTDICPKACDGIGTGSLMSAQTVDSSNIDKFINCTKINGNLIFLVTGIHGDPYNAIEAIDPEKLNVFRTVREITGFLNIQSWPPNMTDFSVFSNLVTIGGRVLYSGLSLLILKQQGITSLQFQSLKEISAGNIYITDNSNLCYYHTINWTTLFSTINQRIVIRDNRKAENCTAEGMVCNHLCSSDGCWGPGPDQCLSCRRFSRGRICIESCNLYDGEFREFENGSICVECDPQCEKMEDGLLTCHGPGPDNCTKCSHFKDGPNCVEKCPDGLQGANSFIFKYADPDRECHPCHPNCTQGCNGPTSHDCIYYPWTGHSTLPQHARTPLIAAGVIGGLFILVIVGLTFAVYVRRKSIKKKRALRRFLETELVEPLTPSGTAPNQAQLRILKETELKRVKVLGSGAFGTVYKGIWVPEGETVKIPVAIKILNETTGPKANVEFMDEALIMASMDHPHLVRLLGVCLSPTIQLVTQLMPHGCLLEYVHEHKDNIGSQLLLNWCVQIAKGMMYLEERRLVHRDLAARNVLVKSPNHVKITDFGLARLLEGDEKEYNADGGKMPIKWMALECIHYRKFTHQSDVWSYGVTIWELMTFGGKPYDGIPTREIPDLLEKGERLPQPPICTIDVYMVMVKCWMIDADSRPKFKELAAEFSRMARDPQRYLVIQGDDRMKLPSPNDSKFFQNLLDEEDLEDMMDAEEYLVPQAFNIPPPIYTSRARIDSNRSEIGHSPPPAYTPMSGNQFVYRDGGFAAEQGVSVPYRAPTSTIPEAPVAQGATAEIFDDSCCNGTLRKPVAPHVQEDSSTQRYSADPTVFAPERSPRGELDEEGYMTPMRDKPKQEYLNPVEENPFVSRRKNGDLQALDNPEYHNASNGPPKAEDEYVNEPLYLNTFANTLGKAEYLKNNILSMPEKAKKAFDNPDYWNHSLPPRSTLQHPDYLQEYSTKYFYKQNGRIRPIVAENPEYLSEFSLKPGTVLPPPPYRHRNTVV
smiles,measurement,setting,value
O=C1NC(=O)c2c1c1c3ccccc3[nH]c1c1[nH]c3cc(Br)ccc3c21,residual activity,[1],98%
same,residual activity,[2],106%
same,residual activity,[3],101%
same,residual activity,[4],107% (inactive)
same,residual activity,[5],83%
same,residual activity,[6],102%
same,residual activity,[7],93%
same,residual activity,[8],95%
same,residual activity,[9],83%
same,residual activity,[10],98%
